Source: PubChem BioAssay
Active and inactive are the calls of the source.

Legend:
Albumin (Bos taurus) = Albumin (Bos taurus) (UniProt P02769); experiment: compounds binding labelled BSA control protein – biochemical, small-molecule microarray, Alexa647 label, 635/667 nm fluorescence, artefact control for SMM control protein annotation, profiling panel (AID 1118); details: BSA-A647 binding, fluorescence 635 nm, higher = more signal;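 further: score merges 667 nm emission intensity and signal-to-noise per printed compound spot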
Chain of Albumin (Bos taurus) (P02769 whole entry, looked up): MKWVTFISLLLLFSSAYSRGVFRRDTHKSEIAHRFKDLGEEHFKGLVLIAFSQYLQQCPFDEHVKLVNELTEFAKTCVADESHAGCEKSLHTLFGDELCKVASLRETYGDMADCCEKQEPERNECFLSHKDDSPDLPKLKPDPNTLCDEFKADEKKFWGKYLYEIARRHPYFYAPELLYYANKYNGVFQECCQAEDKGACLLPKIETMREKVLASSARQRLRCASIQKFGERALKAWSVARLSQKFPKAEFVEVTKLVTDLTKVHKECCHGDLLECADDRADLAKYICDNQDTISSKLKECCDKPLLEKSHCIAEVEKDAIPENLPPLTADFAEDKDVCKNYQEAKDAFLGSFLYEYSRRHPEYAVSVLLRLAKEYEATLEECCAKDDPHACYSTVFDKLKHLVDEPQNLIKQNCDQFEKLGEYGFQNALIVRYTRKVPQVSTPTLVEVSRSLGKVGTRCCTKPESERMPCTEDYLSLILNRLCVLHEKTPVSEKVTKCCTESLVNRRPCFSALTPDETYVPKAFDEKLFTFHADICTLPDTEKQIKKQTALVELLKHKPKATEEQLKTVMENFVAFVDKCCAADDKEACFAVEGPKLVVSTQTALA

[1] = probe aXIP binding to arrayed compounds – biochemical, NeuroSMM set, 635/667 nm fluorescence, primary screen (AID 1119); details: small-molecule microarray, higher = more signal, called active from +8 up or from −8 down;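 further: probe is the protein aXip251-270 applied at 1 µg/mL to compound-printed slides; binding of probe to printed compounds measured as 667 nm fluorescence plus signal to noise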
[2] = probe aNOTCH3 binding on compound microarray – biochemical, small-molecule microarray, 635/667 nm fluorescence, primary screen (AID 1120); details: higher = more signal;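 further: probe is a biotin-tagged antibody raised against NOTCH3 rather than NOTCH3 protein; score merges spot fluorescence near 667 nm with spot signal to noise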
[3] = probe aNOTCH2 binding on compound microarray – biochemical, small-molecule microarray, 635/667 nm fluorescence, primary screen (AID 1121); details: higher = more signal;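 further: score merges feature fluorescence read at 667 nm with its signal to noise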
[4] = molecular target: Carbonic anhydrase 2 (Homo sapiens) (UniProt P00918); experiment: compounds binding carbonic anhydrase 2 – biochemical, small-molecule microarray, Alexa647-labelled CAII, profiling panel (AID 1122); details: CAII-A647 binding fluorescence, higher = more signal
[5] = COS7 lysate on small-molecule microarray, probe aHis, 635 nm (AID 1123); details: COS7 cell lysate, fluorescence, higher = more signal;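 further: z-score combines 667nm fluorescence intensity with signal-to-noise per printed compound spot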
[6] = probe aLAP1 signal on lysate-treated microarray – cell lysate, small-molecule microarray, COS7 lysate, primary screen (AID 1124); details: probe aLAP1, fluorescence, higher = more signal;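 further: lysate comes from COS7 cells expressing LAP1 and is applied at 0.3 µg/mL; score merges spot fluorescence near 667 nm with signal-to-noise over triplicate slides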
Sam68 (KHDRBS1) = experiment: compounds binding KHDRBS1 protein – biochemical, small-molecule microarray, 635 nm fluorescence, primary screen (AID 1125); details: higher = more signal;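 further: score merges 667 nm channel intensity with signal to noise over triplicate slides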
[7] = test system: Chordin-like protein 2 (CHRDL2); experiment: compounds binding chordin-like 2 – biochemical, small-molecule microarray, 635 nm fluorescence, primary screen (AID 1126); details: fluorescence 635 nm, higher = more signal;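 further: printed compound slides probed with Chrdl2 protein at 4 µg/mL for 1 h at 4 C; score merges 667 nm emission intensity with signal to noise over three replicate slides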
[8] = molecular target: Concanavalin-A (Canavalia ensiformis) (UniProt P02866); experiment: compounds binding concanavalin A lectin – biochemical, small-molecule microarray, Alexa647 label, 635 nm, artefact control for SMM control protein annotation, primary screen (AID 1127); details: ConA-A647 binding fluorescence, higher = more signal;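 further: z combines 667 nm emission intensity with signal-to-noise across three replicate slides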
Chain of Concanavalin-A (Canavalia ensiformis) (P02866 whole entry, looked up): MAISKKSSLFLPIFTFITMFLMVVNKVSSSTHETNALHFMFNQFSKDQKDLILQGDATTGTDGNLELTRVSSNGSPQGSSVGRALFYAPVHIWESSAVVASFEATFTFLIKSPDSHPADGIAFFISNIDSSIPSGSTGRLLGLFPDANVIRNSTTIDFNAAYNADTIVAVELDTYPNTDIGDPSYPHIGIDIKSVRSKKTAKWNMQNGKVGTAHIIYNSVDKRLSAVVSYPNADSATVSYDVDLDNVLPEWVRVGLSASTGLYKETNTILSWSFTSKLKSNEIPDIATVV

[9] = compounds binding Alexa647 anti-His antibody – biochemical, small-molecule microarray, 635 nm fluorescence, artefact control for SMM control protein annotation, primary screen (AID 1128); details: higher = more signal;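 further: score merges feature fluorescence with signal-to-noise for each printed compound spot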
[10] = test system: Human papillomavirus type 1a E7 protein (residues 1-88); experiment: HPV1a E7 small-molecule binders, primary screen, biochemical, small-molecule microarray, residues 1-88, 635 nm (AID 1129); details: small-molecule microarray binding, fluorescence 635 nm; higher = more signal
[11] = molecular target: Focal adhesion kinase 1 (Homo sapiens) (UniProt Q05397); experiment: PTK2 protein binding on printed compound slides – biochemical, small-molecule microarray, 635/667 nm fluorescence, BSA, DTT, primary screen (AID 1130); details: 635 nm fluorescence, higher = more signal;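 further: composite of spot emission at 667 nm and signal to noise over triplicate slides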
Chain of Focal adhesion kinase 1 (Homo sapiens) (Q05397 whole entry, looked up): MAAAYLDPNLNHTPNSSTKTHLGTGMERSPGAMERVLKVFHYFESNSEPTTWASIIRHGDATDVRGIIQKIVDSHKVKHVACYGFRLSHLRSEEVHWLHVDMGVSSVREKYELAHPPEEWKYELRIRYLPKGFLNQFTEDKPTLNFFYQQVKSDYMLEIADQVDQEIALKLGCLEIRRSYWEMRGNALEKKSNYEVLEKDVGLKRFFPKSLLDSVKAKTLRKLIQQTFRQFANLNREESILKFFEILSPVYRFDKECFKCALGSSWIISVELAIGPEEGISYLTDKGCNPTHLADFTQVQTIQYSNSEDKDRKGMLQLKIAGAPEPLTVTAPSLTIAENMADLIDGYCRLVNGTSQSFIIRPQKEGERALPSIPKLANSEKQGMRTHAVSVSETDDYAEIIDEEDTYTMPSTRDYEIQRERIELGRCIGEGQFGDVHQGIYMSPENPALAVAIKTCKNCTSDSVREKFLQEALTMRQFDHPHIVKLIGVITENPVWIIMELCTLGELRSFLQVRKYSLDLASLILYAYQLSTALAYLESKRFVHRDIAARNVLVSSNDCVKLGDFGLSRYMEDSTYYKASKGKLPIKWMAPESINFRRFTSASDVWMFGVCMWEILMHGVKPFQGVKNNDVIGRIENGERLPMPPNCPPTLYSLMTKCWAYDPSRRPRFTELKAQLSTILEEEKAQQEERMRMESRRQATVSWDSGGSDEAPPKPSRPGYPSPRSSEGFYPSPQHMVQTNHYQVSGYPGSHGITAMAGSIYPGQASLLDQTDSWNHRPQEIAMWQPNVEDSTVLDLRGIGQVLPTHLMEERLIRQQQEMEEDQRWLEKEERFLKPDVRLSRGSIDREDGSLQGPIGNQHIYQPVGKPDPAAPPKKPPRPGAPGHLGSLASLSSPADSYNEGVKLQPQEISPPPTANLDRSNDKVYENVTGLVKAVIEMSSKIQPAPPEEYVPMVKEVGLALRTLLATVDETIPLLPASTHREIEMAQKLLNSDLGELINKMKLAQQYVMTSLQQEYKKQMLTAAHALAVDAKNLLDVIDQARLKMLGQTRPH

[12] = test system: Fibrinogen (Alexa647-labelled); experiment: Alexa647-fibrinogen binding to printed small molecules – biochemical, small-molecule microarray, 635/667 nm fluorescence, artefact control for SMM control-protein annotation, profiling panel (AID 1131); details: fibrinogen-A647 binding fluorescence, higher = more signal;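 further: z-score merges 667 nm fluorescence with per-spot signal-to-noise over triplicate slides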
[13] = molecular target: Follistatin (Homo sapiens) (UniProt P19883); experiment: FST protein binding to printed compounds – biochemical, small-molecule microarray, 635/667 nm fluorescence, primary screen (AID 1132); details: 635 nm fluorescence, higher = more signal
Chain of Follistatin (Homo sapiens) (P19883 whole entry, looked up): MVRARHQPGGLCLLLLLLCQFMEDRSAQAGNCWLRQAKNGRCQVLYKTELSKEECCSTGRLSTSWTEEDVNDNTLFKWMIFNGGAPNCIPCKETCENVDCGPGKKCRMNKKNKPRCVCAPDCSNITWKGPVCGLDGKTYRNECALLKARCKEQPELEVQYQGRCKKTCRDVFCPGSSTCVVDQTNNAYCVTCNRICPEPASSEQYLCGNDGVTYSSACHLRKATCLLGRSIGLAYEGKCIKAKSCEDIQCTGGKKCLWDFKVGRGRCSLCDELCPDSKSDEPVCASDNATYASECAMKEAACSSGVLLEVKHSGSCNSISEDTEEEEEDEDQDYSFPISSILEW

[14] = molecular target: Fibroblast growth factor 2 (Homo sapiens) (UniProt P09038); experiment: basic fibroblast growth factor binding to printed compounds – biochemical, small-molecule microarray, 635/667 nm fluorescence, primary screen (AID 1133); details: FGF2, fluorescence 635/667, higher = more signal
Chain of Fibroblast growth factor 2 (Homo sapiens) (P09038 whole entry, looked up): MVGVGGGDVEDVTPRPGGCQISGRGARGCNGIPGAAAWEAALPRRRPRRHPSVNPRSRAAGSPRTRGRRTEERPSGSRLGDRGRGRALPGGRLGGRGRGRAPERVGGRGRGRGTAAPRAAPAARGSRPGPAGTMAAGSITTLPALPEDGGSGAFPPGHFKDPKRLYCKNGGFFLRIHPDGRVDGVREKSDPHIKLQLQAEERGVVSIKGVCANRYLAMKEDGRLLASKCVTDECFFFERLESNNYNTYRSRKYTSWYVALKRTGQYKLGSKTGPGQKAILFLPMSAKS

[15] = JC-1 mitochondrial potential readout, lung cancer cells – cell-based, A549, JC-1 fluorescence, basal, 24 h, 100 nL, profiling panel (AID 1138); details: higher = more signal;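 further: A549 lung adenocarcinoma cells under basal conditions with no added stimulus; test concentration not given here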
Lefty1 = Lefty1 protein binding to printed compounds – biochemical, small-molecule microarray, 635/667 nm fluorescence, primary screen (AID 1139); details: fluorescence 635/667, higher = more signal
[16] = test system: wheat germ agglutinin (Triticum aestivum), Alexa647-labelled; experiment: Alexa647-WGA lectin binding to printed small molecules – biochemical, small-molecule microarray, 635/667 nm fluorescence, artefact control for SMM control-protein annotation, profiling panel (AID 1140); details: WGA-A647 binding, 635 nm fluorescence, higher = more signal;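 further: score merges 667 nm feature emission with signal to noise over triplicate slides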
[17] = molecular target: Luciferin 4-monooxygenase (Photinus pyralis) (UniProt P08659); experiment: inhibition of purified Photinus pyralis luciferase – biochemical, luminescence, purified enzyme, 2006 set, primary screen (AID 1141); details: purified firefly luciferase, SteadyGlo luminescence, 30 min; higher = more signal, called active from +8 up or from −8 down;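 further: cell-free assay with purified firefly luciferase at 100 ng per well in PBS; test concentration not given here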
Chain of Luciferin 4-monooxygenase (Photinus pyralis) (P08659 whole entry, looked up): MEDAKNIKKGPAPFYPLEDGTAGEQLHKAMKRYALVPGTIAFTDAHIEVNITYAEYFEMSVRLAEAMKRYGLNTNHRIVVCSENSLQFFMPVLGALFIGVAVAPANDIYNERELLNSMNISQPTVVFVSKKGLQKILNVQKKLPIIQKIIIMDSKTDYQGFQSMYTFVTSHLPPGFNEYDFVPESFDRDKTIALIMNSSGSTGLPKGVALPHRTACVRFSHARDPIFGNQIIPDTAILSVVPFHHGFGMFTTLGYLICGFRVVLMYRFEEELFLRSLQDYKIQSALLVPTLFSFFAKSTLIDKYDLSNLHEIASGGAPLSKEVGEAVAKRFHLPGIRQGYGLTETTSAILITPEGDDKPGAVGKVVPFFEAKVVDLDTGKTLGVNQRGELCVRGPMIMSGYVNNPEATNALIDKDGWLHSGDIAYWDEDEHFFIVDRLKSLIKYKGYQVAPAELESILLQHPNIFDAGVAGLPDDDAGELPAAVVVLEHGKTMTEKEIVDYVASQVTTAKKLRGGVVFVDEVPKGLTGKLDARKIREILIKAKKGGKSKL

Compound	composite z-score (Albumin (Bos taurus))	composite Z-score [1]	composite z-score [2]	composite z-score [3]	composite z-score [4]	composite z-score [5]	composite z-score [6]	composite z-score (Sam68 (KHDRBS1))	composite z-score [7]	composite z-score [8]	composite z-score [9]	composite z-score [10]	composite z-score [11]	composite z-score [12]	composite z-score [13]	composite z-score [14]	z-score [15]	composite z-score (Lefty1)	composite z-score [16]	z-score [17]
CN1C(=O)C2C=CC(C(O)C3CC=CCC3)N(Nc3ccccc3)C2C1=O (stereo not given)	0.598	-0.442 (inactive)	0.351	0.0697	0.715	2.75	-0.147	1.3	0.912	0.955	0.674	1.14	-0.198	0.678	1.28	0.769	0.883	1.29	1.24	0.864 (inactive)
CN(C)CCCC[C@@H]1NC(=O)[C@@H]2C[C@H](C(=O)O)[C@H](c3ccc(O)cc3)N2C1=O	-1.07	0.361 (inactive)	0.237	-0.117	0.398	0.917	0.324	0.916	0.917	1.12	1.34	0.704	0.324	0.166	1.37	1.35	-0.0467	1.64	0.176	-0.486 (inactive)
C=C[C@H](OC)[C@@H](OC(=O)Nc1ccc(SC)cc1)c1ccc(O)c(F)c1	0.661	1.13 (inactive)	0.0864	-0.182	0.699	2.82	0.694	1.24	-0.267	0.187	0.705	0.0378	-0.264	0.756	0.171	0.781	-0.97	-0.0871	0.0251	-3.45 (inactive)
COCCOC(=O)N1C(=O)[C@@]2(c3cc(C#CCNC(N)=O)ccc31)[C@H](c1ccc(OCCO)cc1)N1[C@H](c3ccccc3)[C@H](c3ccccc3)OC(=O)[C@H]1[C@@H]2C(=O)N1CCCCCCC1	-0.208	-0.333 (inactive)	0.255	-0.0059	0.174	0.043	0.332	0.82	0.137	0.669	-0.347	0.718	0.422	0.355	1.35	0.117	-0.99	0.854	0.884	-1.45 (inactive)
CN1CCC(CCCO)=CC1C1CC1 (stereo not given)	-0.958	3.24 (inactive)	-0.0918	-0.181	0.299	0.238	-0.569	0.0585	0.39	0.066	0.346	-0.256	-0.233	-0.146	0.803	0.923	0.949	1.12	-0.59	-0.703 (inactive)
COc1cc(CO)cc(I)c1O[C@H]1C=C(C(=O)NCCO)C[C@@H](N(CC2CCCCC2)C(=O)c2cc3ccccc3oc2=O)[C@@H]1O	-0.0129	0.577 (inactive)	0.0158	-0.12	-0.0979	0.14	0.379	-0.461	0.538	0.358	0.309	0.238	-0.071	1.02	0.175	1.17	0.272	0.275	0.516	-0.462 (inactive)
COCCOC(=O)N1C(=O)[C@@]2(c3cc(C#CC4=CCCCC4)ccc31)[C@H](C(=O)NC[C@H](O)c1ccccc1)[C@H]1C(=O)O[C@H](c3ccccc3)[C@H](c3ccccc3)N1[C@@H]2c1ccccc1OCCO	0.648	0.155 (inactive)	0.315	-0.0311	0.358	1.11	0.474	1.3	0.239	1.09	0.69	1.17	0.985	0.943	1.34	0.825	-1.49	1.09	1.09	-0.855 (inactive)
Cc1ccc(S[C@]2(C(=O)O)CC(=O)N(Cc3ccccc3)[C@@H]2c2ccc(CO)cc2)cc1	-0.0554	1.28 (inactive)	-0.0328	-0.154	0.724	1.02	0.623	0.401	-0.852	-0.467	-0.846	0.0745	-0.412	0.0619	-0.256	0.0167	1.31	-0.532	0.0681	-1.32 (inactive)
Cc1ccc(S[C@]2(C(=O)NC3CC3)CC(=O)N(Cc3cc(C(F)(F)F)cc(C(F)(F)F)c3)[C@@H]2c2ccc(CO)cc2)cc1	0.371	-0.421 (inactive)	-0.0345	-0.169	0.375	0.42	1.13	0.792	0.115	0.633	1.79	0.489	0.389	0.182	1.2	0.411	0.232	0.821	0.31	1.22 (inactive)
C=CCN(C(=O)C1N(c2ccc(CCO)cc2)C(=O)C2C(C(=O)O)C3C=CC21O3)C(C)(C)C (stereo not given)	-1.21	-0.12 (inactive)	-0.549	-0.171	0.971	1.42	-0.262	-1.24	-4.23	-3.08	-1.51	-0.55	-0.612	-1.4	-2.8	-2.13	-0.112	-3.43	-2.09	-0.163 (inactive)
COc1ccc(CCNC(=O)[C@@]2(c3ccc([N+](=O)[O-])cc3)CC(=O)N(C(C)C)[C@@H]2c2ccc(CO)cc2)cc1	0.0638	0.265 (inactive)	-0.331	-0.154	0.748	0.462	0.451	-0.549	-2.5	-0.895	-0.601	-0.622	-0.637	-2.13	-0.669	-0.848	0.774	-2.2	-0.81	-0.939 (inactive)
